Data taken from PubChem BioAssay AID1981 (Southern Research Specialized Biocontainment Screening …, 2009).
Out of some 2,200 compounds screened, about 480 (22%) were called active. No rule for the calls is given here. These entries were drawn from the full list. Measured potencies and affinities stand elsewhere.

Test: S. Typhimurium GFP fluorescence dose response in modified counterscreen for PhoP regulon inhibitor project (AID 1981);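 also: 0% = induced DMSO wells and 100% = uninduced wells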
Conditions: 4 h; series mostly up to 150 µM; inhibition: at the top concentration

Row | SMILES | inhibition
1 | CC(CO)(CO)NCc1ccc(-c2ccccc2)cc1 | -6.59% (inactive)
2 | Cc1cc(C(=O)NCc2ccco2)no1 | 4.98% (inactive)
3 | Cc1cc(SCC(N)=O)nc(SCC(=O)c2ccccc2)n1 | -20.2% (inactive)
4 | COc1ccccc1NS(=O)(=O)c1cccc(C(=O)N/N=C/c2c(C)nn(-c3ccccc3)c2N2CCCC2)c1 | 26.4% (inactive)
5 | CCC(C)n1c(O)c(C(c2ccccn2)c2c(O)n(C(C)CC)c(=S)[nH]c2=O)c(=O)[nH]c1=S (stereo not drawn) | -10.1% (inactive)
6 | Cn1c(=O)c(=O)n(C)c2cc(S(=O)(=O)Nc3ccc4c(c3)OCCO4)ccc21 | 5.3% (inactive)
7 | Cc1ccc(N(CC(=O)Nc2cccc(C)c2)S(=O)(=O)c2cccc3nonc23)cc1 | -13.7% (inactive)
8 | Nc1cc(N2CCCCC2)c(Cl)cc1[N+](=O)[O-] | 2.22% (inactive)
9 | CCOc1ccc(-c2noc(CCCC(N)=O)n2)cc1OC | -23.5% (inactive)
10 | CCOc1ccc(/C=C/C(=O)Nc2ccc(OC)cc2[N+](=O)[O-])cc1 | -7.63% (inactive)
11 | Nc1ccc(N(c2ccccc2)c2ccc(N)cc2)cc1 | 34.6% (inactive)
12 | Cc1ccccc1C(=O)N(C)Cc1ccccc1 | -6.23% (inactive)
13 | CCC(CC)c1nnc(NC(=O)Oc2ccccc2)s1 | 0.33% (inactive)
14 | CCOCc1nnc(NC(=O)COC)s1 | -11.1% (inactive)
15 | Cc1cc(C=O)c(C)n1-c1ccc(Oc2ccc([N+](=O)[O-])cn2)cc1 | -14.5% (inactive)
16 | CCCn1nnc(NC(=O)c2ccc(Br)o2)n1 | -3.29% (inactive)
17 | COc1ccccc1CNc1nc2nc(C)c(C)c(=O)n2[nH]1 | 7.23% (inactive)
18 | COc1ccc(CCNC(=S)Nc2cccc3ccccc23)cc1 | -13.8% (inactive)
19 | c1ccc2c(CCNCc3ccc4c(c3)OCO4)c[nH]c2c1 | 4.11% (inactive)
20 | Brc1cccc(CNCc2cccs2)c1 | 10.1% (inactive)
21 | COc1cc(CNCc2cccs2)cc(Br)c1OC | -1.87% (inactive)
22 | Fc1ccc(CCNCc2cccc(Cl)c2)cc1 | -5.69% (inactive)
23 | CCN(C(=O)COc1cc(=O)n(CC)c2ccccc12)c1cccc(Cl)c1 | 3.2% (inactive)

Row | SMILES | inhibition
24 | CCN(CC)S(=O)(=O)c1ccc2c(c1)nc(SCC(=O)N1CCOCC1)n2-c1ccccc1OC | 1.44% (inactive)
25 | O=c1ccc2ccc(Oc3ccc([N+](=O)[O-])cc3[N+](=O)[O-])cc2o1 | 12.6% (inactive)
26 | O=C(CCN1CCc2ccccc2C1)Nc1ccccc1F | -10.2% (inactive)
27 | CCCc1nc2c(o1)CC(CC(C)SCC)CC2=O (stereo not drawn) | -6.99% (inactive)
28 | COc1ccc(S(=O)(=O)Nc2ccc(F)c(F)c2)cc1Cl | 4.83% (inactive)
29 | S=C(NCc1cccnc1)Nc1ccc(Cl)c(Cl)c1 | 8.92% (inactive)
30 | CCc1cccc(C)c1NC(=S)NCc1cccn1C | -0.7% (inactive)
31 | COC(=O)C1=C(CSc2nc3ccccc3o2)NC(=O)NC1c1cc(C)ccc1C (stereo not drawn) | 13.2% (inactive)
32 | CCn1c(SCc2nc3scc(-c4ccccc4)c3c(=O)[nH]2)nnc1-c1cccs1 | 18.2% (inactive)
33 | COc1ccc2c(c1)OC1=C(C(=O)CCC1)C2C1=C(O)CCCC1=O (stereo not drawn) | 7.41% (inactive)
34 | CC(=O)Nc1cccc(-c2csc(Nc3ccccn3)n2)c1 | -1% (inactive)
35 | O=C(NNc1nc(-c2ccccc2)cs1)c1ccccc1 | -3.2% (inactive)
36 | c1ccc(CN2CCN(c3nc(-c4ccccc4)nc(-n4ccnc4)n3)CC2)cc1 | -2.93% (inactive)
37 | C#CCOc1ccc(/C=N/O)cc1Cl | -3.25% (inactive)
38 | Cc1ccc(-c2csc(=S)n2CC(=O)OCC(=O)NCc2ccco2)cc1 | -8.25% (inactive)
39 | N#Cc1ccc(C(c2nnnn2CCc2ccccc2)N2CCCCCC2)cc1 (stereo not drawn) | -15.7% (inactive)
40 | Cc1ccc(S(=O)(=O)NNC(=O)c2ccc(O)cc2)cc1 | 1.15% (inactive)
41 | CC1(C)SC(=S)N(NC(=O)Nc2ccccc2)C1N(O)C(=O)Nc1ccccc1 (stereo not drawn) | 7.41% (inactive)
42 | O=C(CCN1CCCCC1)NCC1OCCc2ccccc21 (stereo not drawn) | -20.4% (inactive)
43 | S=C(Nc1cccc(Cl)c1)Nc1cccc2cnccc12 | -24.1% (inactive)
44 | CCc1nc2cc(Cl)c(Cl)cc2[nH]1 | 12% (inactive)
45 | Cc1cccc(N2CCN(CC(=O)Nc3nccs3)CC2)c1C | -2.79% (inactive)
46 | CCCOC(=O)Oc1ccc2c(=O)c(Oc3cc(C)cc(C)c3)coc2c1 | -16.2% (inactive)

Row | SMILES | inhibition
47 | COC(=O)c1ccccc1Oc1cnc2ccccc2n1 | 3.05% (inactive)
48 | CCOC(=O)c1c(/N=C/c2ccc(O)cc2O)sc2c1CCC2 | -1.93% (inactive)
49 | Cc1cccc(Nc2ncccc2C(=O)NCc2cccs2)c1C | -4.09% (inactive)
50 | Cc1ccccc1NC(=O)c1sc2nc3c(c(-c4ccco4)c2c1N)CCC3 | -2.93% (inactive)
51 | O=C(Nc1nc2cc3c(cc2s1)OCO3)C1=COCCO1 | -14.7% (inactive)
52 | N#Cc1c(NC(=O)c2cnccn2)sc2c1CCCC2 | -12.6% (inactive)
53 | COc1ccc(/C=C/C(=O)NC(=S)NNC(=O)c2cnccn2)cc1 | 6.18% (inactive)
54 | COc1ccc(N2CCN(C(=O)CN(c3cccc(Br)c3)S(C)(=O)=O)CC2)cc1 | 0.41% (inactive)
55 | NC(=O)CCc1c[nH]c2ccccc12 | -14% (inactive)
56 | Cc1ccc2c(c1)[nH]c1c(N3CCN(Cc4ccccc4)CC3)ncnc12 | -14.9% (inactive)
57 | O=C(Nc1ccc(S(=O)(=O)N2CCCC2)cc1)c1ccc(CN2CCc3ccccc3C2)cc1 | 2.53% (inactive)
58 | O=C(CN1CCN(Cc2ccccc2)CC1)c1c[nH]c2ccccc12 | -2.5% (inactive)
59 | O=C(CCCOc1ccccc1)N1CCCc2ccccc21 | 6.17% (inactive)
60 | CCc1nc(SCC(=O)N2CCCc3ccccc32)c2oc3ccccc3c2n1 | 4.7% (inactive)
61 | CC1CC(C)CN(CCCNC(=O)C2CCC(=O)N2C2CCCC2)C1 (stereo not drawn) | -16.3% (inactive)
62 | CCc1ccc(NC(=O)c2noc3c2CCc2ccccc2-3)cc1 | -5.12% (inactive)
63 | CCSc1nnc(NC(=O)Cc2cccc(OC)c2)s1 | -15.9% (inactive)
64 | Nn1c(COc2cccc(Br)c2)nnc1SCC(=O)N1CCc2ccccc2C1 | -19.6% (inactive)
65 | CCCc1cc(=O)oc2cc(OCC(=O)N3CCc4ccccc43)ccc12 | -17.5% (inactive)
66 | O=[N+]([O-])c1cccc(CN(CCO)Cc2ccccc2)c1 | 2.79% (inactive)
67 | COCCNC(=O)c1ccccc1NS(=O)(=O)c1ccc(Br)s1 | -10.8% (inactive)
68 | CCOc1ccc(OCc2ccc(C(=O)N3CCc4ccccc4C3)o2)cc1 | 2.33% (inactive)
69 | O=C(OCc1nnc(-c2ccccc2)o1)c1ccc(S(=O)(=O)NCc2ccco2)cc1 | -7.31% (inactive)

Row | SMILES | inhibition
70 | COc1ccc(Cl)cc1NC(=O)C(C)OC(=O)c1ccc(NS(=O)(=O)c2ccc3[nH]c(=O)[nH]c3c2)cc1 (stereo not drawn) | 33.5% (inactive)
71 | c1ccc2c(c1)CCN(c1ncnc3c1[nH]c1ccccc13)C2 | 5.41% (inactive)
72 | O=C(C(=O)N1CCc2ccccc2C1)N1CCc2ccccc2C1 | -2.68% (inactive)
73 | CC(C)(C)c1ccc(C(=O)NC(=S)NCc2cccnc2)cc1 | -9.06% (inactive)
74 | CCn1c2ccccc2c2cc(NC(=O)C(C)Oc3ccccc3)ccc21 (stereo not drawn) | -7.23% (inactive)
75 | O=C(NCc1cn2ccsc2n1)Nc1ccc(Cl)cc1 | 2.35% (inactive)
76 | O=Cc1cn(Cc2ccccc2[N+](=O)[O-])c2ccccc12 | -16.4% (inactive)
77 | COCCNC(=O)c1ccc(C(=O)NCCOC)s1 | -3.43% (inactive)
78 | C/C(=C\c1ccco1)C1Nc2cccc3cccc(c23)N1 | 26.3% (inactive)
79 | Cc1ccc(C(=O)NCC(=O)NCC(=O)OCC(=O)c2ccc([N+](=O)[O-])cc2)cc1 | 5.29% (inactive)
80 | CCCCn1c(-c2ccccc2)nc2c(=O)n(C)c(=O)[nH]c21 | 0.02% (inactive)
81 | O=C(Cn1nc(Cl)nc1Cl)c1ccc2c(c1)OCCO2 | -23.9% (inactive)
82 | Cc1ccc2c(c1)C1CN(C)CCC1N2C(=O)COc1ccc(S(=O)(=O)N2CCOCC2)cc1 (stereo not drawn) | -9.64% (inactive)
83 | N#Cc1ccc(CSc2nnc(-c3ccncc3)n2CCc2ccccc2)cc1 | -2.17% (inactive)
84 | O=C(Nc1ccccn1)NC1CCCCC1 | -21.8% (inactive)
85 | O=C(Nc1ccsc1C(=O)NC1CCCCC1)c1ccccc1 | -6.29% (inactive)
86 | COc1ccc(-c2ccc(-c3noc(-c4cccs4)n3)c(OC)n2)cc1 | 11.8% (inactive)
87 | CCn1cc(C(C)(C)C)c(C#N)c1NC(C)=O | 15.8% (inactive)
88 | Cc1c(C(c2cccc([N+](=O)[O-])c2O)c2c(C)n(C)n(-c3ccccc3)c2=O)c(=O)n(-c2ccccc2)n1C | 1.78% (inactive)
89 | Cc1[nH]n(-c2ccccc2)c(=O)c1-c1ccc(Cl)cc1 | 11.1% (inactive)
90 | O=C(CCNS(=O)(=O)c1cccc2nsnc12)NCc1cccs1 | 8.47% (inactive)
91 | CCOC(=O)C1=C(C)NC(SCc2cc(=O)[nH][nH]2)=C(C#N)C1c1cccs1 (stereo not drawn) | -1.12% (inactive)
92 | COc1ccc(N2C(=O)C3CCCN3C2c2cccc(C)c2)cc1Cl (stereo not drawn) | -1.71% (inactive)

Row | SMILES | inhibition
93 | COc1cc(OC)c(C(=O)Nc2ccc(S(=O)(=O)Nc3ncccn3)cc2)cc1OC | -1.93% (inactive)
94 | COc1nccnc1NS(=O)(=O)c1ccc(NC(=S)NC(=O)c2cccnc2)cc1 | -4.58% (inactive)
95 | Cc1ccn2cc(CSc3ccccc3N)nc2c1 | -21.6% (inactive)
96 | Cc1cccc2cc(C#N)c(N3CCN(C)CC3)nc12 | -17.3% (inactive)
97 | CCOC(=O)N1CCN(C(=O)C(NC(=O)c2ccc(CC)cc2)C(C)C)CC1 (stereo not drawn) | -18.7% (inactive)
98 | COc1c(Cl)cnn(-c2ccc(C)cc2)c1=O | 5.85% (inactive)
99 | O=C(CN1CC(c2ccccc2)CC1=O)N/N=C/c1cc(Br)ccc1O (stereo not drawn) | 37.5% (inactive)
100 | O=C(CSCc1ccccc1)N/N=C/c1ccccc1OCc1ccccc1 | -1.35% (inactive)
101 | CC(C)(C)c1ccc(C2CC2C(=O)N/N=C\c2cc3ccccc3nc2Cl)cc1 (stereo not drawn) | -2.95% (inactive)
102 | CC(C)c1ccc(C2NC(=O)NC3=C2CCc2ccccc23)cc1 (stereo not drawn) | -9.82% (inactive)
103 | O=C(NC1CCCCC1)C(c1ccncc1)N(CC1CCCO1)C(=O)C(F)(F)F (stereo not drawn) | -3.18% (inactive)
104 | COc1ccc(Nc2nc(NCc3ccco3)nc(N/N=C/c3ccccc3Cl)n2)cc1 | -2.36% (inactive)
105 | CCOc1ccc(NC(=O)c2ccc(NC(=O)COC(=O)Cc3ccccc3)cc2)cc1 | 7.61% (inactive)
106 | Cc1ccc(NC(=S)NC(NC(=O)c2ccco2)C(Cl)(Cl)Cl)cc1 (stereo not drawn) | 0.18% (inactive)
107 | O=C(c1ccccc1)c1c2c(cc3sc4ccccc4[n+]13)-c1cccc3cccc-2c13 | 18% (inactive)
108 | CN1C(=O)CC(P(=O)(c2ccccc2)c2ccccc2)N(C)C1=O (stereo not drawn) | -0.81% (inactive)
109 | COc1ccc(N2C(=O)CC(Sc3nc(C)c4c(n3)CCCC4)C2=O)cc1 (stereo not drawn) | -5.07% (inactive)
110 | COC(=O)c1cc(C#N)c(Oc2ccc(F)cc2)nc1C | -11.3% (inactive)
111 | Nc1nc2ccccc2n1/N=C/c1ccc(-c2ccccc2)o1 | 5.57% (inactive)
112 | CN(C)CCCN(C(=O)CCc1ccccc1)c1nc2ccc(Cl)cc2s1 | -0.98% (inactive)
113 | c1ccc(C2(CNc3ccccn3)CCCC2)cc1 | -0.33% (inactive)
